# Experimental data taken from ChEMBL document CHEMBL5606460, “ASAP - DENV-2 NS2B-NS3 protease fluorescence single point” (2024).
# The whole screen tested about 2,000 compounds, of which about 110 (5.5%) showed an effect of 50% or more. The list comes from a sample in which strong results are over-represented; it also holds similar structures and randomly drawn compounds.
# Biological target: Genome polyprotein (dengue virus type 2) (UniProt P29990)
structure (smiles),measurement,setting,value
CNC(=O)c1cc(Cl)cc(C)c1NS(=O)(=O)c1ccc(Oc2ccccc2Cl)cc1,inhibition,"Thailand/16681/1984, Concentration 49.5 uM, Number of replicates 2.0, Standard deviation 1.9936078061389018 %",-4.39%
same,inhibition,"Thailand/16681/1984, Concentration 99.01 uM, Number of replicates 2.0, Standard deviation 1.8430300976388188 %",-5.53%
same,inhibition,"Thailand/16681/1984, Concentration 198.0 uM, Number of replicates 2.0, Standard deviation 2.010624849106266 %",-7.09%
O=C(O)c1cc(Cl)ccc1NS(=O)(=O)c1ccc(Br)cc1,inhibition,"Thailand/16681/1984, Concentration 49.5 uM, Number of replicates 2.0, Standard deviation 1.3795853744617563 %",7.98%
same,inhibition,"Thailand/16681/1984, Concentration 99.01 uM, Number of replicates 2.0, Standard deviation 2.3616490916140984 %",19.6%
same,inhibition,"Thailand/16681/1984, Concentration 198.0 uM, Number of replicates 2.0, Standard deviation 0.9946440456706616 %",67%
CNC(=O)c1cc(Cl)ccc1NS(=O)(=O)c1ccc(Oc2ccccc2Cl)cc1,inhibition,"Thailand/16681/1984, Concentration 49.5 uM, Number of replicates 2.0, Standard deviation 2.214504665393713 %",57.1%
same,inhibition,"Thailand/16681/1984, Concentration 99.01 uM, Number of replicates 2.0, Standard deviation 0.44410505168195935 %",89.7%
same,inhibition,"Thailand/16681/1984, Concentration 198.0 uM, Number of replicates 2.0, Standard deviation 0.048202507704939286 %",89.7%
CNS(=O)(=O)c1ccc(Oc2ccccc2Cl)cc1,inhibition,"Thailand/16681/1984, Concentration 49.5 uM, Number of replicates 2.0, Standard deviation 2.6119045762628477 %",-1.72%
same,inhibition,"Thailand/16681/1984, Concentration 99.01 uM, Number of replicates 2.0, Standard deviation 1.5233102161282106 %",-0.429%
same,inhibition,"Thailand/16681/1984, Concentration 198.0 uM, Number of replicates 2.0, Standard deviation 1.4243001461587221 %",1.7%
CNC(=O)c1cc(Cl)ccc1NS(=O)(=O)c1ccc(OC)cc1,inhibition,"Thailand/16681/1984, Concentration 49.5 uM, Number of replicates 2.0, Standard deviation 1.598704816821166 %",-9.51%
O=S(=O)(Nc1ccc(Cl)cc1)c1ccc(Oc2ccccc2Cl)cc1,inhibition,"Thailand/16681/1984, Concentration 49.5 uM, Number of replicates 2.0, Standard deviation 0.04775136783847868 %",12.2%
same,inhibition,"Thailand/16681/1984, Concentration 99.01 uM, Number of replicates 2.0, Standard deviation 0.32853232391890236 %",22.7%
same,inhibition,"Thailand/16681/1984, Concentration 198.0 uM, Number of replicates 2.0, Standard deviation 1.060565762839157 %",44.5%
O=C(O)c1cc(Cl)ccc1NS(=O)(=O)c1ccc(Oc2ccccc2Cl)cc1,inhibition,"Thailand/16681/1984, Concentration 49.5 uM, Number of replicates 2.0, Standard deviation 0.09788858447746204 %",95.7%
same,inhibition,"Thailand/16681/1984, Concentration 99.01 uM, Number of replicates 2.0, Standard deviation 0.14802782416517393 %",94.6%
same,inhibition,"Thailand/16681/1984, Concentration 198.0 uM, Number of replicates 2.0, Standard deviation 0.06255266668592849 %",91.9%
O=C(NCc1ccccc1)c1cc(O)ccc1NS(=O)(=O)c1ccc(Oc2ccccc2Cl)cc1,inhibition,"Thailand/16681/1984, Concentration 49.5 uM, Number of replicates 2.0, Standard deviation 0.5844803568567073 %",33.5%
same,inhibition,"Thailand/16681/1984, Concentration 99.01 uM, Number of replicates 2.0, Standard deviation 0.18145668135528656 %",55.3%
same,inhibition,"Thailand/16681/1984, Concentration 198.0 uM, Number of replicates 2.0, Standard deviation 0.23302823954279267 %",60.6%
CNC(=O)c1cc(OC)ccc1NS(=O)(=O)c1ccc(Oc2ccccc2Cl)cc1,inhibition,"Thailand/16681/1984, Concentration 49.5 uM, Number of replicates 2.0, Standard deviation 1.018543331825067 %",7.08%
same,inhibition,"Thailand/16681/1984, Concentration 99.01 uM, Number of replicates 2.0, Standard deviation 0.3266212172200244 %",15.5%
same,inhibition,"Thailand/16681/1984, Concentration 198.0 uM, Number of replicates 2.0, Standard deviation 0.9287695329724984 %",21.9%
CNC(=O)c1cc(Cl)ccc1NS(=O)(=O)c1ccc(NS(C)(=O)=O)cc1,inhibition,"Thailand/16681/1984, Concentration 49.5 uM, Number of replicates 2.0, Standard deviation 0.6295365180266114 %",1.5%
same,inhibition,"Thailand/16681/1984, Concentration 99.01 uM, Number of replicates 2.0, Standard deviation 0.4200098669756753 %",3.13%
same,inhibition,"Thailand/16681/1984, Concentration 198.0 uM, Number of replicates 2.0, Standard deviation 0.4807630318175827 %",6.02%
Cc1cc(CO)c2cccc(Cc3ccccc3C(=O)N[C@@H](CCCN)C(=O)O)c2n1,inhibition,"Thailand/16681/1984, Concentration 49.95 uM, Number of replicates 2.0, Standard deviation 1.450239339781055 %",-9.67%
same,inhibition,"Thailand/16681/1984, Concentration 99.9 uM, Number of replicates 2.0, Standard deviation 1.946109361538337 %",0.782%
